# Screening results as filed in PubChem BioAssay.
# CHO-K1 Ca ag – M1 agonist counterscreen hit in parental CHO-K1 cells; Fluo-8 calcium fluorescence; scaled to maximal ATP response, vehicle zero; actives 0.48% (n = 360,000); activation, % at 3 µM; AID 602248; in the data active means activation above about 15%;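 further: untransfected CHO-K1 host cells lacking M1 receptor as counterscreen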
# M4 antag – blocks acetylcholine activation of human M4 receptor | P08173 | CHO-hM4 cells, ACh EC80, Fluo-8 calcium fluorescence | inhibition, % at 3 µM | actives 0.73% (n = 360,000);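 active means inhibition above its plate's cutoff, the mean inhibition of sample wells plus 3 SD, cut at about 27% in these data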;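 further: 0% = acetylcholine EC80 with DMSO and 100% = DMSO without agonist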
# Target sequence (P08173 whole entry, looked up): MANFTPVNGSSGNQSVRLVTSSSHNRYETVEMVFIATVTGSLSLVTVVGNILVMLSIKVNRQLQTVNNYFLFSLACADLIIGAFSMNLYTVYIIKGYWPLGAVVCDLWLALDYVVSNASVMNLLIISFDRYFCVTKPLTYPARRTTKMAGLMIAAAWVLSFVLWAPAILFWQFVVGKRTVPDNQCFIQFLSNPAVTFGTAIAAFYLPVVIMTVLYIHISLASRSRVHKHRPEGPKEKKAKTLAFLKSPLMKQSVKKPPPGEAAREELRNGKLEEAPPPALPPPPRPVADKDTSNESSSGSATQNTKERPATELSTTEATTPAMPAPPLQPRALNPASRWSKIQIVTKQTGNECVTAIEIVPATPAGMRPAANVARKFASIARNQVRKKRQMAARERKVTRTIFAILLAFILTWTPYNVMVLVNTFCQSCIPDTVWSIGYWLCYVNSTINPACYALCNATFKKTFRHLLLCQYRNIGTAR
# CHRM4 agonist – agonists of human muscarinic M4 receptor (CHRM4); actives 0.14% (n = 360,000); P08173; CHO-K1 hM4/Gqi5, Fluo-8 calcium fluorescence; vehicle 0%, full acetylcholine response 100%; activation, % at 3 µM; AID 624127;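 active means activation above the run mean over all test wells plus 3 SD, cut at about 32% in these data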;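 further: peak over basal fluorescence ratio per well then scaled between controls; 0% = DMSO wells and 100% = acetylcholine at EC100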
# CHO-K1 Ca antag – counter-screen for M1 antagonists: effect in parental CHO-K1 cells. ATP-induced calcium, Fluo-8 fluorescence. inhibition, % at 3 µM. actives 0.6% (n = 360,000). AID 602250;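 active means inhibition above a per-plate cutoff, the plate's mean sample inhibition plus 3 SD, cut at about 24% in these data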;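 further: 0% = DMSO plus EC80 ATP and 100% = DMSO alone without ATP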
# M1 PAM parental – nonselective activator or artifact in parental CHO-K1 calcium assay; ATP EC20, Fluo-8 calcium fluorescence; 0% at ATP EC20, 100% at ATP max; activation, % at 3 µM; actives 0.02% (n = 360,000); AID 602247;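 active means activation above the run cutoff, the mean activation of all test compounds plus 3 SD, cut at about 40% in these data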;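 further: peak over basal fluorescence ratio in a 140 s read after ATP addition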
# CHRM4 PAM – positive allosteric modulators of human muscarinic M4 receptor. activation, % at 3 µM. actives 0.4% (n = 360,000). CHO-K1 hM4/Gqi5, Fluo-8 calcium fluorescence, ACh EC20; 0% = ACh EC20, 100% = maximal ACh;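 active means activation above its plate's cutoff, the mean activation of sample wells plus 3 SD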
# An asterisk follows results filed as active. Hits are enriched below; roughly 2% of the tested compounds scored in any of these assays.
SMILES,CHO-K1 Ca ag,M4 antag,CHRM4 agonist,CHO-K1 Ca antag,M1 PAM parental,CHRM4 PAM
CCOC(=O)c1cnc2ccc(Br)cc2c1NCCCN1CCOCC1,0.6,14.4,13.0,-13.3,18.4,40.5*
CN1CCN(c2ccc(CNC(=O)c3ccco3)cc2)CC1,18.0*,-9.8,1.3,5.9,6.4,7.3
COc1ccc(NC(=O)CN2CCN(C3c4ccccc4-c4ccccc43)CC2)c(OC)c1,0.2,0.0,0.2,-43.9,52.1*,-8.2
Cc1occc(=O)c1OCc1ccccc1,0.0,1.6,1.8,-0.2,6.0,-2.6
Cc1ccc(Cl)cc1NC(=S)N(CCCN1CCN(C)CC1)Cc1cccs1,0.7,-10.7,2.6,-11.6,21.2,4.3
CC(C)CC(N)c1csc(NC(=O)Nc2ccccc2Cc2ccccc2)n1 (stereo not drawn),1.3,7.0,11.3,11.7,-8.5,3.9
O=C(Oc1cccc(N2C(=O)CCC2=O)c1)c1ccccc1,0.7,2.3,0.9,-22.5,20.8,-0.8
CCc1nc2c(OCC3COc4ccccc4O3)cccn2c1N(C)C(=O)c1cccs1 (stereo not drawn),-0.1,-13.0,0.6,31.0*,-12.1,-4.7
Cc1ccccc1NC(=O)Nc1nc(C(N)Cc2ccccc2)cs1 (stereo not drawn),10.8,5.6,36.3*,-10.9,12.2,-6.6
CC(C)(C)c1ccc(S(=O)(=O)Nc2ccc3c(c2)COC3=O)cc1,3.6,1.2,3.9,19.6,-11.5,-8.7
Nc1nnc(SCC(=O)Nc2cccnc2Cl)s1,0.0,5.2,2.1,1.5,-22.4,22.9*
O=C(Nc1nc2nccc(-c3ccccc3)n2n1)c1ccc(F)cc1,0.2,-3.3,1.6,4.0,-8.8,-7.5
O=C(NC(=S)NCCC1=CCCCC1)c1ccccc1Br,2.6,4.6,2.0,-7.3,18.8,-16.2
CCC1(c2ccc(F)cc2)NC(=O)N(CC(=O)Nc2ccc(S(N)(=O)=O)cc2)C1=O (stereo not drawn),0.2,-7.5,1.1,-2.6,1.4,0.2
CC(=O)Nc1ccc(N2C(=O)c3cccc4c(O)ccc(c34)C2=O)cc1,40.6*,29.4*,146.7*,21.4,-23.2,-23.3
O=C(Nc1ccnn1C1CCN(C(=O)c2ccc(C(F)(F)F)cc2)CC1)C1CC1,0.7,-12.1,1.6,-17.5,11.3,4.5
OC1(c2ccccc2)c2ccccc2-c2ncccc21 (stereo not drawn),0.2,-9.5,1.2,-8.8,13.4,8.6
CN(C)C(CNC(=O)c1cc(Br)ccc1Cl)c1ccco1 (stereo not drawn),16.8*,8.1,5.8,8.2,-11.9,-6.3
CN1CCC(n2[nH]c(-c3ccccc3)c(Cc3ccccc3)c2=O)CC1,2.0,98.4*,1.6,-11.9,8.6,-10.7
CCOC(=O)Cn1cnc(-c2ccc([N+](=O)[O-])cc2)c1,-0.1,3.1,3.3,-2.8,-0.8,26.5*
CCN1C(=O)N/C(=C/c2cc(C)n(Cc3ccccc3)c2C)C1=O,1.8,6.2,3.2,3.3,7.8,5.4
CN(C)CCCN=c1cc(-c2ccccc2)oc2ccc(Cl)cc12,0.9,9.4,-0.4,-5.9,13.8,-4.6
CCCCCCCCCCCCN1[C@@H](CC(=O)OC)c2cc(F)cc(F)c2S1(=O)=O,-0.5,-3.6,1.1,-0.5,-4.6,26.1*
COc1cc(C2CC(=O)C3=C(C2)Nc2ncnn2C3c2cccs2)cc(OC)c1OC (stereo not drawn),0.4,-6.9,0.7,-9.7,13.9,-5.3
CCc1ccc(NC(=O)C(C)OC(=O)/C=C/c2ccc(O)c(OC)c2)cc1 (stereo not drawn),25.2*,5.7,27.1,-7.5,-12.0,-9.6
CCOC(=O)/C=C1\SCC(=O)N1CC(=O)NCCc1ccc(F)cc1,16.9*,-0.4,0.8,0.2,16.5,0.1
O=C(NCCc1ccc(F)cc1)C1CCCO1 (stereo not drawn),0.4,4.8,0.6,4.7,-15.7,-1.7
COc1ccc(/C=C/CN2CCCC(CO)(Cc3cccc(Cl)c3)C2)cc1 (stereo not drawn),28.4*,-0.1,8.3,-4.2,8.9,-24.4
CCCCc1ccc(N/C(N)=N/c2nc(C)cc(C)n2)cc1,41.6*,86.7*,114.5*,45.9*,-27.9,-18.4
